# In PubChem BioAssay AID1964107 (National Center for Advancing Translational Sciences (NCATS), 2024):
# Out of some 31,000 compounds screened, about 360 (1.2%) were called active. Not shown: some 8% with an inconclusive outcome. The full list was thinned out, with actives kept by preference. Values without a mark were called inactive. Calls come from the whole dose curve.
# Molecular target: Polyprotein P1234 (Chikungunya virus (strain S27-African prototype)) (UniProt Q8JUX6)
# Experiment: Primary qHTS for inhibitors of NSP2Pro chikungunya virus (CHIKV); note: nearly all actives have a fitted effect of over 60% in size
# Details: FRET peptide cleavage, fluorescence 1 h; series mostly up to 24.9 µM; activity change, negative = inhibition: at the top concentration
# Source text: PI: Natalia J. Martinez Ph.D. National Center for Advancing Translational Sciences (NCATS), National Institute of Health (NIH), Rockville, Maryland Chikungunya virus (CHIKV) is a mosquito-borne RNA virus that has emerged as one of the most important global arboviral threats in the last decade. Although the first CHIKV vaccine has recently been FDA approved for use in healthy adults at increased risk, to date, there are no available antiviral drugs for CHIKV infection. CHIKV nsP2 protease plays a crucial role in the processing of the viral polypeptide precursor to release enzymes required for viral replication, thus making it a promising drug target for antiviral discovery. Here, we established a high-throughput pipeline to identify small molecule inhibitors of nsP2 proteolytic activity. The pipeline is composed of a suite of 1,536-well in vitro assays to support quantitative high-throughput (qHTS) screening campaigns. Specifically, we developed a fluorescence resonance energy transfer (FRET)-based assay using a fluorogenic peptide substrate encompassing an endogenous cleavage site and purified recombinant protease domain (nsP2pro). Using this assay, we interrogated ~37,000 small molecules, including those in drug repurposing libraries as well as chemically diverse and medicinal chemistry-friendly compounds. Hits were selected for follow-up validation against full-length nsP2 and an additional peptide. FRET-based 1,536-well assays for papain, hepatitis C virus NS3-4A, and human furin proteases were implemented to characterize compound selectivity. […] Novel compounds were identified to be potential nsP2 inhibitors and molecular docking analyses were performed to explain the binding mode of selected hits. In vitro antiviral activity was evaluated for a subset of compounds using a high-throughput CHIKV infection assay. To our knowledge, the pipeline presented here is unprecedented for CHIKV antiviral discovery research.
# PROTOCOL TABLE (as described by Inglese J, Shamu CE and Guy RK. 2007) SEQUENCE No. (e.g., 1, 2, 3, etc.); […] (e.g., Cells, Incubation, Reagent, etc.); VALUE; DESCRIPTION. 1; Control / Compound; 20 nL; Echo 655 acoustic dispenser, Greiner 1536-well solid bottom black plate. 2; Enzyme; 4 uL; BioRAPTR FRD liquid dispenser (Beckman Coulter). 3; Incubation; 15 min; room temperature. 4; Reagent; 4 uL; 2.5 uM Peptide 2 substrate. 5; Incubation; 1 hr; room temperature. 6; Detection; Fluorescence; WiewLux microplate reader (PerkinElmer), 525 nm excitation, 598/25 nm emission. NOTES (numbers refer to sequence numbers above). 1. Briefly, 20 nL DMSO, positive control ZnAc (20nM final concentration), and test compounds were transferred into a 1,536-well solid bottom black plate (789176-F, Greiner One) via Echo 655 acoustic dispenser (Beckman Coulter). For primary screens, compounds were tested at 7 concentrations, 1:3 dilution points ranging from 25 uM to 34 nM. Follow-up confirmatory screens were carried out at 11 concentrations, 1:3 dilution points from 25 uM to 0.42 nM. 2. Four uL nsP2pro enzyme mix (150 nM final concentration) in 10 mM Tris-HCl pH 8.0 with 0.01% Tween 20 assay buffer was dispensed into the plate using a BioRAPTR FRD liquid dispenser (Beckman Coulter). 3. The plate was incubated at room temperature (protected from light) for 15 min 4. Four microliter of peptide 2 substrate (2.5 uM final concentration) in assay buffer was added to the plate. 5. After 1 hour, plates were immediately read on a ViewLux high-throughput CCD imager (Exposure = 10 sec, Gain = High, Speed = Slow, Binning = 2X). The above assay was also incorporated in the NCATS HTS facility41, which allowed for robotic liquid and compound dispensing, microplate handling, and fluorescence reading.. REFERENCE: Inglese J, Shamu CE and Guy RK, Reporting data from high throughput screening of small molecule libraries, Nature Chemical Biology, 2007, 3(8): 438-441. doi.org/10.1038/nchembio0807-438.
# % is set by controls: 0 for no effect and ±100 for the full control effect; potency is the fitted concentration of half-maximal effect.
# Chain of Polyprotein P1234 (Chikungunya virus (strain S27-African prototype)) (Q8JUX6 whole entry, looked up): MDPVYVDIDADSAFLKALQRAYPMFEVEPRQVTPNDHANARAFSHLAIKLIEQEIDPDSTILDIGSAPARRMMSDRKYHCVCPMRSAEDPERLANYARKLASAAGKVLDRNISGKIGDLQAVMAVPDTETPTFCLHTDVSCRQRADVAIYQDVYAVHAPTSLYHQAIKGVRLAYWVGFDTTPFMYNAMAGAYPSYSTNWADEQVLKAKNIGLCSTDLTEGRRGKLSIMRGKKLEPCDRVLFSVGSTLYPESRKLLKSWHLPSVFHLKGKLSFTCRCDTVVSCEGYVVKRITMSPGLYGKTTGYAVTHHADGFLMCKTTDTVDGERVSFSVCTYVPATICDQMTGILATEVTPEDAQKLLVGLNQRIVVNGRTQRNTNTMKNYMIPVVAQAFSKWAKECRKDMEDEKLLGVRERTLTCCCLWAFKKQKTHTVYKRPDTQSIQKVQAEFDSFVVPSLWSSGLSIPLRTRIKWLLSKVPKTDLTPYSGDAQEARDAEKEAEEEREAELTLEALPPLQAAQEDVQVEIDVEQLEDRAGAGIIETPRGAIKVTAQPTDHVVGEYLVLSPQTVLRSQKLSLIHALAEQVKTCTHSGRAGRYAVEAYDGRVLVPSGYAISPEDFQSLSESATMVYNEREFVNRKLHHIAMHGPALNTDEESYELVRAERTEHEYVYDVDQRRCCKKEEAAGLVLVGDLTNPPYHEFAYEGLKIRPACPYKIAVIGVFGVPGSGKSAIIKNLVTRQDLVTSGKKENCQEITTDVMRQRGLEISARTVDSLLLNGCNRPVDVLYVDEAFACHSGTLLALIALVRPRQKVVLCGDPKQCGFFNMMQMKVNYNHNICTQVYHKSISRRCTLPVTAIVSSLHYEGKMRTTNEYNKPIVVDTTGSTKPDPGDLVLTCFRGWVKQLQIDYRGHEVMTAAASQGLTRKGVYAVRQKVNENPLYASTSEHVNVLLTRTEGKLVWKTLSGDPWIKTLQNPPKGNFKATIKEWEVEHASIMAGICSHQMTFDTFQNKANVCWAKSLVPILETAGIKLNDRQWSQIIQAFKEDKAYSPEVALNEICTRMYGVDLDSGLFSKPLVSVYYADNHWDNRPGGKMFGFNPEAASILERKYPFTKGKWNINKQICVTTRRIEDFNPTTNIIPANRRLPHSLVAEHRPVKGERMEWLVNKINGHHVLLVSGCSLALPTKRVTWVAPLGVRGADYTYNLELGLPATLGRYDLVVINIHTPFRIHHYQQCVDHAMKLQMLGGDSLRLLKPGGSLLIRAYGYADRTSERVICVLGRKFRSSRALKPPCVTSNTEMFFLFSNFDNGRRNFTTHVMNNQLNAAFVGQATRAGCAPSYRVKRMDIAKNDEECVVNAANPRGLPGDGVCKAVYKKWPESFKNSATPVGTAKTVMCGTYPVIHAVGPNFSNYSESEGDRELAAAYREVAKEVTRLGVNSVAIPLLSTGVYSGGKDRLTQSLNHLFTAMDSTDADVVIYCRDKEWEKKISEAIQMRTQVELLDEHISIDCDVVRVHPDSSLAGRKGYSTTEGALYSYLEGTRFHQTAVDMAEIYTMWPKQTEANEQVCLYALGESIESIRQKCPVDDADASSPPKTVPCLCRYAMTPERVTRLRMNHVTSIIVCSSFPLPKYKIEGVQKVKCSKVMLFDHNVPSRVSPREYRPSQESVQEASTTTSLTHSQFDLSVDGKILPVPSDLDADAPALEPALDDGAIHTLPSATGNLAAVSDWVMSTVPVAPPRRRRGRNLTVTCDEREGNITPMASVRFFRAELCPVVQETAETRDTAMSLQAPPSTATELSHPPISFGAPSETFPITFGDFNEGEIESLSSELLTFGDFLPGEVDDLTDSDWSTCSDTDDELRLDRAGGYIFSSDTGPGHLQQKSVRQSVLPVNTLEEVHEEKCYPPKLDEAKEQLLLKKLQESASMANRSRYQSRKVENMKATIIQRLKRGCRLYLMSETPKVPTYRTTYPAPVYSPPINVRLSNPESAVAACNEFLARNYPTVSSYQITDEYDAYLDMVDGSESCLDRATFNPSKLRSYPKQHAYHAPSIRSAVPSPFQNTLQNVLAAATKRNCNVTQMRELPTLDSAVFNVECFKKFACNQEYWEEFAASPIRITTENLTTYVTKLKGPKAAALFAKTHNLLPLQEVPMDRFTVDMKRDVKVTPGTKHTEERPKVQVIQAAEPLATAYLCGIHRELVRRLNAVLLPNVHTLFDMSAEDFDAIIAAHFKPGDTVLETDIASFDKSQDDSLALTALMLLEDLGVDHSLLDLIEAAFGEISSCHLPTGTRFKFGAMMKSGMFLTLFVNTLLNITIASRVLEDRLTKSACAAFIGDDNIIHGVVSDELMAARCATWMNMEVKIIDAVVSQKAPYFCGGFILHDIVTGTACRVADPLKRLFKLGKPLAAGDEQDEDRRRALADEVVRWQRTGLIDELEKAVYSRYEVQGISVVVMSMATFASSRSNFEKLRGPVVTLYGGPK
SMILES,outcome,"activity change, negative = inhibition",Potency
FC(F)(F)c1cc(Nc2nc3ccccc3c3nncn23)ccc1Cl,,-5.64%,
CCCN=C1S/C(=C\c2ccc(OC[C@H](O)CO)c(Cl)c2)C(=O)N1c1ccccc1C,,-11.9%,
COc1ccc(CCNC(=O)C(=O)NCC(c2ccco2)S(=O)(=O)c2cccs2)cc1OC (stereo not given),,-13.2%,
CCOc1ccc(NC(=O)Cn2nc3n(c2=O)CCN(Cc2ccccc2C)C3=O)cc1,,-3.88%,
COc1cccc(CNCCSc2nnnn2C)c1OCc1ccccc1Cl,,-28.7%,
O=C(Cn1nc2c(cc1=O)CCCCC2)NC1CCN(C(=O)c2cc3ccccc3[nH]2)CC1,,4.65%,
Cc1noc(C)c1S(=O)(=O)N1CC(C(=O)NC2CCCCC2)C2(CCOCC2)C1 (stereo not given),,-2.85%,
N#Cc1ccc(-c2ccc(NC(=O)c3cccs3)cn2)cc1,,4.86%,
O=C(CN1CCOC1=O)N1CCn2nc(C(O)Cc3ccccc3)cc2C1 (stereo not given),,-4.53%,
COc1ccccc1OCCCn1c(-c2ccc(Cl)cc2)nc2ccccc2c1=O,,-10.8%,
O=C(Cn1ccn2nc3c(c2c1=O)CCCCC3)NCc1ccccc1Cl,,-6.55%,
Fc1ccc(CSc2nc(NCc3ccccc3)c3ccccc3n2)cc1,inactive,,
CCC(=O)N1CCc2cc(Br)cc(S(=O)(=O)CCC(=O)NCc3ccccc3OC)c21,,-13.4%,
FC(F)(F)c1cccc(N2CCN(C(=S)Nc3ccncc3)CC2)c1,,0.924%,
COc1ccc(CNC(=O)c2cc3c(s2)CN(C2CC2)C3)cc1OC,inactive,,
CCOc1ccc(NC(=O)Cn2c(C)ccc(C#N)c2=O)cc1,inactive,,
Cc1nc(C(=O)N2CCn3nc(Cc4ccccc4)cc3C2)cs1,inactive,,
COc1ccc(Cc2nc3ccc(C(=O)NCc4ccccc4Cl)cc3o2)cc1,,-15.7%,
O=C(CSc1nccn1C1CCCC1)Nc1cc(C(F)(F)F)ccc1Cl,,-12.2%,
Cc1nc(C)c(-c2ccc3ncnc(N(C)Cc4sccc4C)c3c2)s1,inactive,,
CCC(=O)N1CCc2cc(S(=O)(=O)NC(Cc3ccccc3)C(=O)NCc3ccc(C)cc3)ccc21 (stereo not given),,-26.4%,
COCCNc1ncnc2c1c(-c1ccccc1)cn2-c1ccc(C)c(Cl)c1,,-18.5%,
COc1ccc(Cl)cc1S(=O)(=O)N1CCC(c2ccncc2)CC1,,-8.44%,

SMILES,outcome,"activity change, negative = inhibition",Potency
O=C(CCc1cn(Cc2ccc(F)cc2)c2ccccc12)NC1CCCCC1,,-6.32%,
CCOC(=O)c1cc2c(=O)n3ccccc3nc2n(CCCOC)c1=NC(=O)C(C)Oc1ccccc1 (stereo not given),,-15%,
CCOC(=O)c1c(S(=O)(=O)NCC(=O)Nc2ccc(Cl)c(C(F)(F)F)c2)c(C)n(C)c1C,inactive,,
CCOC(=O)C1CCCN(CC(=O)Nc2cc(C)c3c(=O)oc4ccccc4c3n2)C1 (stereo not given),,-8%,
CCOCCCNC(=O)c1cc2c(=O)n3ccccc3nc2s1,,-12%,
Cc1ccccc1[C@@H](C(=O)NC1CCCCC1)N(C(=O)Cn1ccnc1C)c1cccc(F)c1,,4.93%,
O=S(=O)(NCCc1noc(-c2ccccc2)n1)c1ccc2c(c1)OCCO2,,-3.1%,
COc1cccc(-n2ccn(CC(=O)NCc3ccc(C)cc3)c(=O)c2=O)c1,,-14.9%,
COc1ccc(OC)c(NC(=O)CSC2=Nc3ccccc3C3=NC(CC(=O)NCCc4ccccc4)C(=O)N23)c1 (stereo not given),inactive,,
CCOc1ccc(CCNC(=O)c2c(C)oc3ncn(C)c(=O)c23)cc1,,-10.1%,
Cc1nc(CNC(=O)[C@H]2CCC[C@@H](O)C2)nc2c1CCCC2,inactive,,
O=S(=O)(c1ccc2c(c1)OCCCO2)N1CCN(S(=O)(=O)c2c(F)cccc2F)CC1,,-1.31%,
COc1ncccc1-c1cc(-c2cn[nH]c2)c2cncn2c1,inactive [at 39.2 µM],,
Cc1cc(C)cc(NC(=O)CSc2nc(=O)n(CCN3CCOCC3)c3c2CCC3)c1,,-16.5%,
COc1ccc(C2=Nn3c(nnc3-c3ccccc3O)SC2)cc1,,2.77%,
CC12CCC(O)CC1=CCC1C2CCC2(C)C(c3cccnc3)=CCC12 (stereo not given),,-16.8% [at 10 µM],
COc1cc(OC)c(C(CC(=O)N2CC(C)CC(C)C2)c2ccc3c(c2)OCO3)c(OC)c1 (stereo not given),,-1.01% [at 39.2 µM],
CC1=C[C@@H](CNC2CCOCC2)[C@H](C(C)C)C[C@H]1Cc1nc2ccc(F)cc2[nH]1,,3.26% [at 39.2 µM],
CC(C)Sc1oc(-c2cccs2)nc1S(=O)(=O)c1ccc(Cl)cc1,,-23.7%,
CCOc1ccc(NC(=O)c2c(NC(=O)Cc3ccccc3)sc3c2CCCCC3)cc1,,,8.91 µM (active)
CCOc1ccc(N(Cc2ccccc2)C(=O)c2nc(SCC)ncc2Cl)cc1,,4.15%,
CCOc1ccc(N(Cc2ccccc2)C(=O)c2nc(S(C)(=O)=O)ncc2Cl)cc1,,,5.01 µM (active)
O=C(Nc1ncc(Cc2ccc(C(F)(F)F)cc2)s1)c1cnc(-c2ccccc2)o1,,-4.65%,

SMILES,outcome,"activity change, negative = inhibition",Potency
CN(Cc1ccccc1)C(=O)c1cn(C)c2ccc(S(=O)(=O)N(C)C3CCCCC3)cc2c1=O,,-8.33%,
CCS(=O)(=O)N1CCc2cc(C(=O)NCc3ccc(OC)cc3)ccc21,inactive,,
CCC(CC)c1nn2cc(-c3ccccc3)nc2s1,,-32.1%,
C[C@@H]1O[C@@H](O[C@@H]2[C@@H](O)[C@H](O[C@@H]3[C@@H](O)[C@@H](O)[C@H](O[C@H]4[C@H](OC(=O)[C@]56CCC(C)(C)C[C@H]5C5=CCC7[C@@]8(C)C[C@H](O)[C@H](O[C@@H]9O[C@@H](C)[C@H](O)[C@@H](O)[C@H]9O)[C@@](C)(CO)C8CC[C@@]7(C)[C@]5(C)C[C@H]6O)O[C@H](C)[C@H](O)[C@@H]4O)O[C@H]3C)OC[C@H]2O)[C@H](O)[C@H](O)[C@H]1O (stereo not given in full),,10.2% [at 5.1 µM],
O=C(O)c1ccc(CSc2nc3cccnc3n2Cc2cccc(F)c2)cc1,,-15.8%,
CN[C@H]1CN(c2ccc3c(=O)c(C(=O)O)cn(-c4nccs4)c3n2)C[C@@H]1OC,,-5.01% [at 5.1 µM],
COc1ccccc1-c1nnc2n1N=C(c1ccc(OC(F)F)c(OCC3CC3)c1)CS2,,-5.34%,
CC1CCC2(C)C(CC(O)C(O)C23CO3)C1(C)CCC1=CC(O)OC1=O (stereo not given),,-4.36%,
O=C(Nc1cc(C(F)(F)F)ccc1Cl)c1ccc2c(c1)CCN2S(=O)(=O)c1ccccc1,,-9.56%,
CCC(=O)N1N=C(c2ccc(OC)cc2)CC1c1cn(-c2ccccc2)nc1-c1cccs1 (stereo not given),,-18.6%,
COc1cc(C(CC(=O)NCCC(C)C)N2Cc3ccccc3C2=O)cc(OC)c1OC (stereo not given),,-20.7%,
CNC(=O)[C@@H](Cc1ccccc1)N1CCC[C@H]1C(=O)NCC1CC1,,-2.23% [at 39.2 µM],
O=C(Nc1cc(-c2ccccc2)nn1-c1ccccc1F)c1ccc([N+](=O)[O-])cc1,,8.97%,
CC(C)(O)c1ccc2c(c1)C(=O)CC1[C@](C)(CO)CCC[C@]21C (stereo not given in full),inactive,,
Cc1nn(Cc2ccccc2Cl)c(C)c1CN(C)CC(O)COc1ccc(Cl)cc1 (stereo not given),,0.58%,
Cc1ccc(C(=O)NC2CCN(C#N)CC2)cc1,,-7.02%,
Cc1ccsc1C(=O)C1CCCN(Cc2ccc(OC(C)C)c(CO)c2)C1 (stereo not given),inactive,,
O=C(c1cccc(F)c1)N1CCCC(CN2CCOCC2)CC1 (stereo not given),,-18.1%,
CCOC(=O)c1cccc(NC(=O)Cn2cnc3nc4c(cc3c2=O)CCCC4)c1,,-27.2%,
CC(C)(C)c1cc(C(=O)O)c(NC(=O)Nc2ccc3[nH]ncc3c2)s1,,3.33%,
O=C(Nc1ccccc1-c1cn2c(CN3CCNCC3)csc2n1)c1ccc2ccccc2n1,,17.2%,
Cc1cc(F)ccc1NC(=O)CCC1CCCN(C(=O)c2ccc(Cl)s2)C1 (stereo not given),,-2.75%,
CCCc1nc(C(=O)N2CCC3(CCCNC3)C2)cs1 (stereo not given),inactive,,

SMILES,outcome,"activity change, negative = inhibition",Potency
CC1(C)[C@H](Cc2cc(-c3ccccc3)on2)C[C@@H]1NCC1CC1,inactive,,
CC1=C(C(=O)N2CCN(c3cccc(C(F)(F)F)c3)CC2)C2(CCCCC2)OC1=O,,-21.5%,
Cc1cnc(C(=O)N[C@H]2CCCCC/C=C\[C@@H]3C[C@@]3(C(=O)NS(=O)(=O)C3CC3)NC(=O)[C@@H]3C[C@@H](Oc4nc5ccccc5c5ccccc45)CN3C2=O)cn1,inactive,,
CCc1noc(-c2cn(C3CCN(C(=O)C4(c5ccccc5)CC4)C3)nn2)n1 (stereo not given),inactive,,
CCOc1ccc(CCNC(=O)C2=C(C)C(=O)OC23CCC(C)CC3)cc1OCC (stereo not given),,-4.16%,
C[C@@H]1[C@H](O)[C@@H]2OC(=O)C3=C2[C@H](CCC3)[C@@]12C[C@@H](c1ccoc1)OC2=O,,,5.44 µM (active)
O=C(CC1N=C2c3ccccc3N=C(SCc3cccc(Cl)c3)N2C1=O)NCc1ccc2c(c1)OCO2 (stereo not given),,-20.2%,
Cc1cc(C)nc(NS(=O)(=O)c2ccc(NC(=O)c3cc(=O)c4ccc(C)c(C)c4o3)cc2)n1,,-9.45%,
CN(C(=O)c1ccc2c(c1)N(Cc1cccc(Cl)c1)C(=O)c1ccccc1S2=O)C1CCCCC1 (stereo not given),,-7.42%,
C=CS(=O)(=O)N1CCCN(c2cc(NCCC(=O)O)nc(-c3ccccn3)n2)CC1,,166%,
CC(NC(=O)c1cc(Sc2ccc(F)cc2F)nc2ccccc12)c1ccccc1 (stereo not given),,-18.2%,
COc1cccc(-c2cn3c(n2)N(C(=O)c2cnccn2)CCC3)c1,,5.42%,
O=C(Cc1ccccc1)Nc1sc2c(c1C(=O)Nc1ccc(Br)cc1)CCC2,inactive,,
COc1ccc(CN2CCN(CCCSc3cc(C(C)(C)C)c(O)c(C(C)(C)C)c3)CC2)c(OC)c1OC,,11.3% [at 5.1 µM],
CCC(CC)[C@H](NC(C)=O)[C@@H]1[C@H](O)[C@@H](C(=O)O)C[C@H]1N=C(N)N,,-4.24% [at 0.199 µM],
C/C(=C\CC[C@@H](C)[C@H]1CC(O)[C@@]2(C)C3CC[C@H]4C(C)(C)[C@@H](OC5OCC(O)C(O)C5OC5OC(CO)C(O)C(O)C5O)CC[C@@]45C[C@@]35CC(O)[C@]12C)C(=O)O (stereo not given in full),,-6.9% [at 10 µM],
COc1ccccc1N1CCN(c2ccc(=O)n(CC(=O)NCc3ccc(OC(C)C)cc3)n2)CC1,,-12.8%,
CCOc1ccc(N(CC)C(=O)C2CCN(S(=O)(=O)c3cccc4nonc34)CC2)cc1,,-21.2%,
Cc1ccc(N2CCN(C(=O)CCc3c(C)nc4c(c3C)c(=O)n(C)c(=O)n4C)CC2)c(C)c1,,-6.64%,
CCOc1ccc(CNC(=O)c2ccc3nc(CC)c(CC)nc3c2)cc1OC,,-2.04%,
COc1cc(OC)cc(C(=O)NCCc2csc3nc(-c4ccccc4F)nn23)c1,,-4.65%,
